# Data: the supplement of paper PMC3484114
# ± gives the standard deviation.
# Tested on: OVCAR-3-derived ovarian cancer stem-like cells (spheroids)
# Experiment: cell growth relative to untreated control; higher = more growth (less inhibition)
# Conditions: 2.29 µM; 96 h
# Summary of the method: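 After trypsin dissociation, OVCAR-3 spheroid-derived stem-like cells were placed in ultra-low attachment 96-well plates at 50,000 cells/mL in stem cell medium and preincubated for 24 h. Treatment at 2.29 uM followed for 96 h at 37°C, 5% CO2, with 4 replicate wells per compound. A 4 h TOX8 resazurin fluorescence read (ex 560/em 590 nm) gave viability, from which percent growth relative to untreated wells was derived after blank subtraction and Grubbs outlier removal.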
row,SMILES,cell growth [%]
1,CC(C)(C)C1CCC2(CC1)CCN(CCCN1CCOCC1)CC2,119 ± 12
2,OCCNCCN1CCN(CCCN2c3ccccc3Sc3ccc(C(F)(F)F)cc32)CC1,126 ± 42
3,Fc1cccc(Cl)c1C1SCc2nc3ccccc3n21 (centres undefined),22.8 ± 9.7
4,Clc1ccccc1C(c1ccccc1)(c1ccccc1)n1ccnc1,106 ± 13
5,CN(CCc1ccccn1)c1ccc2c(c1)C(=O)c1ccccc1-2,103 ± 32
6,Cc1c2cc[n+](CCN3CCCCC3)cc2c(C)c2c1[nH]c1ccc(O)cc12,146 ± 52
7,O=C(CC(=O)c1ccccc1NC1=Cc2ccccc2C(=O)C1=O)C(=O)NC1=C(Cl)C(=O)c2ccccc2C1=O,33.3 ± 13
8,CCCCCCCCCCSCC(CO)NC(=O)/C=C/c1c(C)[nH]c(=O)[nH]c1=O (centres undefined),107 ± 23
9,Cc1cc(-c2nc3ccccc3s2)ccc1N,73.6 ± 9
10,COc1cc2c(cc1Oc1ccc(OC)c3c1CC1c4c(cc(OC)c(OC)c4-3)CCN1C)CC1c3c(cc(OC)c(OC)c3-2)CCN1C (centres undefined),101 ± 11
11,O=C(C[n+]1ccc2ccccc2c1)c1ccc2ccc3ccccc3c2c1,95.1 ± 31
12,Cc1ccc(S(=O)(=O)ON=C2CC(c3ccccc3)N(C)C(c3ccccc3)C2)cc1 (centres undefined),96.7 ± 22
13,Cc1cc2c(c3oc(C4(C)OC4C4OC4C)cc(=O)c13)C(=O)c1c(O)c(C3CC(C)(N(C)C)C(O)C(C)O3)cc(C3CC(N(C)C)C(O)C(C)O3)c1C2=O (centres undefined),47.6 ± 40
14,COc1ccc(C2C(C)C(=O)C(C)C(c3ccc(OC)cc3)N2N=O)cc1 (centres undefined),110 ± 23
15,CCC12C[N+]3([O-])CCc4c([nH]c5ccccc45)C(C(=O)OC)(c4cc5c(cc4OC)N(C)C4C(O)(C(=O)OC)C(OC(C)=O)C6(CC)C=CCN7CCC54C76)CC(C3)C1O2 (centres undefined),27.9 ± 4.2
16,CCN(CC)Cc1cc(N=Nc2c(O)ccc3c(N=Nc4ccc(O)c(CN(CC)CC)c4)c(O)ccc23)ccc1O,70.5 ± 21
17,CCOC(=O)c1sc2[n+](c1C)C(=O)/C(=C/c1ccc([N+](=O)[O-])cc1)S2,94.2 ± 27
18,COc1cc2oc(=O)cc(C)c2cc1[N+](=O)[O-],137 ± 45
19,N[C@H](C(=O)O)[C@H]1ON=C(Cl)[C@H]1O,91.4 ± 16
20,O=c1ccc2ccc(CBr)cc2o1,84.2 ± 21

row,SMILES,cell growth [%]
1,O=C([O-])c1cc(I)cc(I)c1O.O=C([O-])c1cc(I)cc(I)c1O.[Mn+2],77.4 ± 10
2,COC1C(O)=C2C(=O)OC(C)(O)/C=C/C=C\C=C/C=C/C(c3ccccc3)NC(=O)/C=C/C=C/C=C/C=C/C2(C)C1O (centres undefined),71.7 ± 31
3,O=C(c1nc2ccc(Cl)cc2[nH]c1=O)C(O)c1ccc2c(c1)OCO2 (centres undefined),109 ± 61
4,CCCCCC(CN1CCOCC1)C(=O)/C=C/c1ccccc1 (centres undefined),93 ± 29
5,CN(C)C(=S)/N=c1\ss/c(=N\C(=S)N(C)C)n1-c1ccc2c(c1)OCO2,76.4 ± 5.8
6,COc1ccc(Cc2nc3ccccc3s2)cc1OC,98.9 ± 21
7,COc1nc(C(Cl)(Cl)Cl)c(Cl)c(OC)c1Cl,112 ± 17
8,CN(Cc1cnc2nc(N)nc(N)c2n1)c1ccc(C(=O)NC(CCC(=O)O)C(=O)O)c2ccccc12 (centres undefined),84.7 ± 30
9,COC(=O)c1cc(-c2c[nH]cc2C(=O)OCc2ccccc2)cn1S(=O)(=O)c1ccc(C)cc1,140 ± 35
10,S=C(Nc1ccccc1)N(/N=C/C=C/c1ccccc1)c1nnc(-c2ccccc2)c(-c2ccccc2)n1,132 ± 57
11,CC(=O)NCCCCCCNC(C)=O,119 ± 7.8
12,Cc1ccc(S(=O)(=O)N2CCSCCSCCSCCSCC2)cc1,92.2 ± 26
13,COC1CN(C)C(=Nc2cccc3ccccc23)S1 (centres undefined),130 ± 21
14,CN(C)CCCCN1CCc2c(n(C)c3ccccc23)C1=O,101 ± 13
15,Nc1nc(SCc2ccccc2Cl)c2ncn(C3OC(CO)C(O)C3O)c2n1 (centres undefined),177 ± 61
16,COc1ccc(C(=O)/C(Br)=C\C(=O)O)cc1,75.5 ± 16
17,C=C1C(=O)C2=CC1CCC(=O)C1(C)CCC(OC(C)=O)C(C)(C)C1CC2O (centres undefined),30.4 ± 11
18,C/C(=N\Nc1nc2ccccc2s1)c1ccncn1,30.8 ± 7.4
19,COc1ccc2c(NCCCCCCNc3c4ccccc4nc4cc(OC)ccc34)c3ccccc3nc2c1,13.9 ± 5.5
